Rows were chosen to be rich in hits. Some 7.2% of all compounds tested hit in one or more screens of this group.
SUMO Mot1 rescue: yeast Mot1-301 growth rescue at high temperature, primary screen, SUMOylation pathway inhibitor project, S. cerevisiae, ATP luminescence, 38.5C; AID 2716, 2010; growth rescue, % at 18.8 µM; S. cerevisiae Mot1-301 growth rescue; percent above DMSO median, 100 means doubled; hit rate 1% among 320,000;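 active = every valid replicate shows activation above 250% relative to neutral control wells; inactive = the rest, any valid replicate at or below 250%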;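 note: OY570 slx delta 5 strain wells were the positive control but not used for scaling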
Efflux pump inh: inhibitors of Candida efflux pumps in yeast, primary screen, S. cerevisiae, Nile Red, multiplex; hit rate 0.44% among 330,000; S. cerevisiae Candida pump triplex; inhibition, % at 10 µM; AID 485275, 2010;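 active = plate passing quality check with inhibition over a set limit, or well fluorescence over plate mean plus 4 SD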;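 note: Nile Red retained in pooled yeast measured as flow cytometry median fluorescence; 0% = buffer negative control and 100% = Enniatin B positive control; higher means more Nile Red kept so more efflux inhibition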
AHR activator: AHR activators, primary screen, cell-based, luminescence, luciferase reporter, human; AHR-responsive luciferase reporter cells; AID 2796, 2010; hit rate 2.5% among 320,000; Aryl hydrocarbon receptor (Homo sapiens), P35869; activation, % at 5 µM; in the data active = activation above about 47%;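 note: 0% = vehicle wells and 100% = reference agonist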
VLA-4 inh: inhibition in human VLA-4 binding assay, primary screen, VLA-4 allosteric modulator project, MLPCN library, flow cytometry, VLA-4 expressing cells; Integrin alpha-4 (Homo sapiens), P13612; ligand binding flow cytometry; inhibition, % (about 7 µM as worked out from the volumes in the protocol); hit rate 0.2% among 330,000; in the data active = inhibition above about 50%
Bfl-1 A1 inh: caspase 3/7 activation in MEF A1-2A-BIM cells, primary screen, A1 inhibitor project, cell-based, luminescence, HTS | hit rate 0.066% among 330,000 | caspase activation, % (no concentration beside the values) | Caspase-Glo 3/7 luminescence, 3 h; percent of clofoctol response, vehicle zero;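 active = over half of replicate activation scores above 10%, or exactly half above 10 with the replicate mean above 10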
ALR inh: inhibitors of human ALR sulfhydryl oxidase, primary screen, biochemical, H2O2 detection, HRP-luminol luminescence, single point. AID 485317, 2010. purified ALR, DTT oxidation. hit rate 3.8% among 290,000. inhibition, % (no concentration beside the values). FAD-linked sulfhydryl oxidase ALR (Homo sapiens), P55789;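 active = mean replicate inhibition above about 79%, with every replicate also reaching it, limit read from the data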
Active calls of the source: *.

Results for COC(=O)c1c(C(=O)OC)c(-c2ccc(F)cc2)n2c1CSC2 ?
SUMO Mot1 rescue: 1; Efflux pump inh: 0; AHR activator: 15; VLA-4 inh: -10; Bfl-1 A1 inh: -1; ALR inh: 99*

What do the screens show for `CN1CCCC(CN2c3ccccc3Sc3ccccc32)C1` (stereo not given)?
SUMO Mot1 rescue: -15; Efflux pump inh: 0; AHR activator: 2; VLA-4 inh: 24; Bfl-1 A1 inh: 2; ALR inh: 99*

How did O=C(O)CS(=O)CC(=O)NCc1cccc(C(F)(F)F)c1 (stereo not given) do in these assays?
SUMO Mot1 rescue: 11; Efflux pump inh: 0; AHR activator: -1; VLA-4 inh: 4; Bfl-1 A1 inh: -2; ALR inh: 0

Results for CN(C)S(=O)(=O)c1cccc(-c2cn3cccnc3n2)c1 ?
SUMO Mot1 rescue: -2; Efflux pump inh: 0; AHR activator: 9; VLA-4 inh: 6; Bfl-1 A1 inh: -1; ALR inh: 99*

How did O=C(Cn1cncn1)N/N=C/c1cccc(Cl)c1 do in these assays?
SUMO Mot1 rescue: 18; Efflux pump inh: 0; AHR activator: 5; VLA-4 inh: -9; Bfl-1 A1 inh: 0; ALR inh: -4

Results for C/C(=N\Nc1ccc([N+](=O)[O-])cc1)c1ccc(O)cc1 ?
SUMO Mot1 rescue: 337*; Efflux pump inh: 0; AHR activator: -4; VLA-4 inh: 23; Bfl-1 A1 inh: 0; ALR inh: 99*

How did O=S(=O)(c1ccc(Br)s1)N1CCC(Cc2ccccc2)CC1 do in these assays?
SUMO Mot1 rescue: 211; Efflux pump inh: 0; AHR activator: 3; VLA-4 inh: 3; Bfl-1 A1 inh: 1; ALR inh: -3

What do the screens show for `CCOC(=O)CSc1nc2ccc(Nc3nc(N4CCOCC4)nc(N4CCOCC4)n3)cc2s1`?
SUMO Mot1 rescue: 4; Efflux pump inh: 0; AHR activator: -3; VLA-4 inh: 12; Bfl-1 A1 inh: 2; ALR inh: 99*

Results for COC(=O)c1cc(O)c(O)c(O)c1 ?
SUMO Mot1 rescue: -5; Efflux pump inh: 0; AHR activator: 4; VLA-4 inh: -2; Bfl-1 A1 inh: -1; ALR inh: 96*

How did COc1cc(/C(C)=N\NC(=O)CSc2nc3ccccc3n2C)ccc1O do in these assays?
SUMO Mot1 rescue: -13; Efflux pump inh: 0; AHR activator: 8; VLA-4 inh: 3; Bfl-1 A1 inh: 0; ALR inh: 99*

What do the screens show for `Cc1ccn2c(CN(C)CCn3nc(C)cc3C)c(C(=O)N3CCCCCC3)nc2c1`?
SUMO Mot1 rescue: 1; Efflux pump inh: 0; AHR activator: 2; VLA-4 inh: -1; Bfl-1 A1 inh: 0; ALR inh: -7

What do the screens show for `Cc1cccc(NCc2ccc(N(C)C)cc2)n1`?
SUMO Mot1 rescue: -7; Efflux pump inh: 0; AHR activator: 9; VLA-4 inh: -16; Bfl-1 A1 inh: -5; ALR inh: 82*

How did S=c1[nH]nc(-c2ccco2)n1Cc1ccccc1 do in these assays?
SUMO Mot1 rescue: 3; Efflux pump inh: 0; AHR activator: -1; VLA-4 inh: 4; Bfl-1 A1 inh: 1; ALR inh: 92*

What do the screens show for `O=C(Nc1ccc2c(c1)C(=O)NC2=O)c1ccccc1`?
SUMO Mot1 rescue: -16; Efflux pump inh: 0; AHR activator: 37; VLA-4 inh: -20; Bfl-1 A1 inh: -3

How did COc1ccc(C(Nc2ccccn2)c2oc(CO)cc(=O)c2O)cc1 (stereo not given) do in these assays?
SUMO Mot1 rescue: 5; Efflux pump inh: 0; AHR activator: 0; VLA-4 inh: 7; Bfl-1 A1 inh: 0; ALR inh: 98*

How did CCCCC1CCC(C(=O)N(CC(C)C)c2c(N)n(Cc3ccccc3)c(=O)[nH]c2=O)CC1 (stereo not given) do in these assays?
SUMO Mot1 rescue: 476; Efflux pump inh: 0; AHR activator: 6; VLA-4 inh: 6; Bfl-1 A1 inh: 29*; ALR inh: -3

Source: PubChem BioAssay
